The results in this text go back to PubChem BioAssay (EPA / NIEHS).

The AC50 is the concentration at which the activity in the assay is half-maximal.

The structures appear in SMILES notation. “And” between values parts separate entries of the source, which are not always exact repeats. Identical values can stand only once. A structure can be active in one record and inactive in another. The source made the active and inactive calls. Rule for the calls: active = hit-call score of the fitted dose curve at least 0.9, where 1 is the maximum; inactive = score below 0.9.

The first experiment in a line: APR_HepG2_MitoMembPot_72hr: Apredica 72-hour HepG2 Assay for Mitochondrial Membrane Potential (AID 2282917). As to conditions: imaging, actives raise or lower the signal. A digest of the protocol:
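HepG2 cells dosed 72 hr with compound at 0.39–200 uM in duplicate, 0.5% v/v DMSO final. Mitochondria stained with 250 nM MitoTracker Red CMXRos for 30 min before formaldehyde fixation, imaged by high-content fluorescence; bidirectional fit versus DMSO.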
On to `CC(Oc1ccc(Cl)cc1Cl)C(=O)O` (centres undefined), for which the result was inactive.

In the case of `CN(C)C(=S)SSC(=S)N(C)C`, the compound was called inactive.

As for `CCON=C(CC)C1=C(O)CC(c2c(C)cc(C)cc2C)CC1=O` (centres undefined), the outcome was inactive.

`CS/C(C)=N/OC(=O)N(C)SN(C)C(=O)O/N=C(\C)SC`: the call was inactive.

`CCCCNC(=O)OCC#CI`: the outcome was inactive.

On to `C=CCC1=C(C)[C@@H](OC(=O)[C@@H]2[C@@H](C=C(C)C)C2(C)C)CC1=O`, for which the compound was called inactive.

A further experiment is described as follows: APR_HepG2_MitoticArrest_72hr: Apredica 72-hour HepG2 Assay for Mitotic Arrest (AID 2282918). As to conditions: high-content imaging, actives raise or lower the signal. Put shortly:
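High-content imaging of fixed human HepG2 cells after 72 h compound exposure (0.39–200 uM, duplicates, 0.5% DMSO); mitotic arrest scored from phospho-histone H3 and nuclear Hoechst staining relative to DMSO.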
In the case of `O=C(O)COc1nc(Cl)c(Cl)cc1Cl`, the compound was called inactive.

In the case of `CC(C)(C)c1ccc(CSc2cnn(C(C)(C)C)c(=O)c2Cl)cc1`, the compound was called inactive.

On to `COC(=O)C(C)Oc1ccc(Oc2ccc(Cl)cc2Cl)cc1` (centres undefined), for which the compound was classed as inactive.

Take `CCOC(=O)C(Cl)Cc1cc(-n2nc(C)n(C(F)F)c2=O)c(F)cc1Cl` (centres undefined): the compound was called inactive.

Regarding `CC1=C(C(=O)Nc2ccccc2)SCCO1`, the compound was called inactive.

With `COc1cnc(OC)n2nc(NS(=O)(=O)c3c(OCC(F)F)cccc3C(F)(F)F)nc12`, the call was inactive.

As to `CO/C=C(/C(=O)OC)c1ccccc1Oc1cc(Oc2ccccc2C#N)ncn1`, the AC50 was 13.9 µM (active) and 24.7 µM (active) and 31 µM (active); the call was inactive.

Turning to `CCOC(=O)CC(SP(=S)(OC)OC)C(=O)OCC` (centres undefined), the compound was called inactive.

Regarding `CC(C)Oc1cc(-n2nc(C(C)(C)C)oc2=O)c(Cl)cc1Cl`, the AC50 was 42.6 µM (active).

Turning to `N#CC(CCc1ccc(Cl)cc1)(Cn1cncn1)c1ccccc1` (centres undefined), the result was inactive.

Turning to `Cc1c(F)c(F)c(COC(=O)C2C(/C=C(\Cl)C(F)(F)F)C2(C)C)c(F)c1F` (centres undefined), the result was inactive.

Take `COc1nc(C)nc(NC(=O)NS(=O)(=O)c2ccccc2Cl)n1`: the result was inactive.
